Measurements published in ChEMBL document CHEMBL3988442, “University of Dundee, Small-Polar-MMV Screening Library” (2021).
For some assays here: Potency and affinity values are given separately.

How the values were obtained:
Design in all cases: scale not given: direction of the effect not stated beside the values
[1] = molecular target: Protein translocase subunit SecA (Escherichia coli (strain K12)) (UniProt P10408); assay: Assay to Identify E. coli SecA ATPase Inhibitors; type: functional; settings: 30 µM
[2] = molecular target: T1, Ubiquitin-activating enzyme e1, putative (Leishmania donovani (strain BPK282A1)) (UniProt E9BSI1); assay: Leishmania donovani Ubiquitin Activating Enzyme (LdE1); type: functional; settings: 30 µM
T1 sequence (whole entry): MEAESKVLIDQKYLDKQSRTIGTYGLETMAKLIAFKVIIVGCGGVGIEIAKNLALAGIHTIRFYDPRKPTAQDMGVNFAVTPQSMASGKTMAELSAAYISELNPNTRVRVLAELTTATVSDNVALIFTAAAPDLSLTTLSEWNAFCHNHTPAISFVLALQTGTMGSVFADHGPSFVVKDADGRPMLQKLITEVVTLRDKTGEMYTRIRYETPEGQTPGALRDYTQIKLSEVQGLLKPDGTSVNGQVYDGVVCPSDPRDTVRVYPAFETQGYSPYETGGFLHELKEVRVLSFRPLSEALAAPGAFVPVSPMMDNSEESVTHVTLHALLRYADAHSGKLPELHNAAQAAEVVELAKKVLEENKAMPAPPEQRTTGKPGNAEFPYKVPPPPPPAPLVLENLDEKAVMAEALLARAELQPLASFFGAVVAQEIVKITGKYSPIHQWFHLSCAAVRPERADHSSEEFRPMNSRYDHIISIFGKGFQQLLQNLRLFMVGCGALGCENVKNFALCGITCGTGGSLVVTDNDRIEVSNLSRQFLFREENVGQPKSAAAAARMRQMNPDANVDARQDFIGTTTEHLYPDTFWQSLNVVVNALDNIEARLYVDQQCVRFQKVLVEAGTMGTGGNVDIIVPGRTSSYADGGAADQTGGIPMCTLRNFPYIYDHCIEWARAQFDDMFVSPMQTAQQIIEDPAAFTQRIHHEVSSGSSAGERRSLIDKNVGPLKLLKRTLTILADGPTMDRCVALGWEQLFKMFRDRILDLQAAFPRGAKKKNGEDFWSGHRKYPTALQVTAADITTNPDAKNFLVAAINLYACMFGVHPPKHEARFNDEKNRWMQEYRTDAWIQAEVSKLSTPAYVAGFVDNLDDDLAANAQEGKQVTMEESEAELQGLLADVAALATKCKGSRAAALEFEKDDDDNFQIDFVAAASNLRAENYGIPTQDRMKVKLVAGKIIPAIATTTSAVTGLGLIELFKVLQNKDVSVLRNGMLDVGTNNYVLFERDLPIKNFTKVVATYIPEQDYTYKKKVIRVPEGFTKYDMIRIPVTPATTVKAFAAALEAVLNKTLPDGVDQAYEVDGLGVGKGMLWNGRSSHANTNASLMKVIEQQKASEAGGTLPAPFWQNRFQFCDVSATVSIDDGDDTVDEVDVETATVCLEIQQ

[3] = molecular target: AMP-activated protein kinase, AMPK (Homo sapiens) (UniProt P54646+O43741+P54619+Q9UGJ0+Q9Y478+Q13131+Q9UGI9); assay: AMP-dependent Kinase enzyme assay. An in vitro enzyme assay that detects ADP turnover that is directly proportional to AMPK activity. This uses naive AMPK that is activated during the assay with MK-8722; type: functional; settings: 30 µM
[4] = molecular target: Sialic acid-binding Ig-like lectin 9 (Homo sapiens) (UniProt Q9Y336); assay: Hs-Siglec9 ALPHAscreen SOP 20170721; settings: 10 µM
Trypanosoma cruzi = assay: Trypanosoma cruzi phosphomannomutase and mannose-1-phosphate guanylyltransferase assay; type: functional; settings: 10 µM
[5] = molecular target: T2, Arginase-2, mitochondrial (Homo sapiens) (UniProt P78540); assay: in vitro enzyme assay to detect the production of urea directly proportional to the activity of Arginase II; type: functional; settings: 33.3 µM; further: in the data most compounds retested in dose-response had high values
T2 sequence (whole entry): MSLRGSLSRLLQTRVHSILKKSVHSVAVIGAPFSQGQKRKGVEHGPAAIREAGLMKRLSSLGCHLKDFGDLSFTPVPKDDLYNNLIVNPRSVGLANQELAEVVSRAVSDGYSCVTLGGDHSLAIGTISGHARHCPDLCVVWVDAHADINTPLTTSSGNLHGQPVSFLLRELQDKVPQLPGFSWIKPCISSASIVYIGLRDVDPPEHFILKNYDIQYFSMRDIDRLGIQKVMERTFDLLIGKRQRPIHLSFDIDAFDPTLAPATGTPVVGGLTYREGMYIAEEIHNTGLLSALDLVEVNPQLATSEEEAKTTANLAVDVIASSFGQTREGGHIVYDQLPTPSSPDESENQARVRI

[6] = molecular target: T3, Proteasome subunit beta (Trypanosoma cruzi) (UniProt O96673); assay: Trypanosoma cruzi proteasome chymotrypsin-like activity (TcProtChymo) assay.; further: in the data most compounds retested in dose-response had high values; type: functional; settings: 9.37 µM
T3 sequence (whole entry): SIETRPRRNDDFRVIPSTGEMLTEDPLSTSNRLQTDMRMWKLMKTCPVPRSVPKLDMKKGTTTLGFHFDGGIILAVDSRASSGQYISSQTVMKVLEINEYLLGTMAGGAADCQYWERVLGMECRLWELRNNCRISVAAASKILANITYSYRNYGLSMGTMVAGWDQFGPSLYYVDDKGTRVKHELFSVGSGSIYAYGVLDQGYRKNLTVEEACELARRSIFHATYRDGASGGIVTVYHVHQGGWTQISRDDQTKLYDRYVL

Homo sapiens = species on record: Homo sapiens; assay: To identify inhibition of the IFN signalling (Jak-Stat) pathway via expression of an eGFP reporter gene under the control of an IFN-stimulated response element (ISRE) containing MxA promoter.; type: functional; settings: 30 µM
[7] = molecular target: T4, Tyrosyl-tRNA synthetase, putative (Trypanosoma cruzi (strain CL Brener)) (UniProt Q4DSP6); assay: Trypanosoma cruzi tyrosyl tRNA synthetase (TcYRS) _High Tyrosine SOP; type: functional; settings: 30 µM; further: in the data most compounds retested in dose-response had high values
T4 sequence (whole entry): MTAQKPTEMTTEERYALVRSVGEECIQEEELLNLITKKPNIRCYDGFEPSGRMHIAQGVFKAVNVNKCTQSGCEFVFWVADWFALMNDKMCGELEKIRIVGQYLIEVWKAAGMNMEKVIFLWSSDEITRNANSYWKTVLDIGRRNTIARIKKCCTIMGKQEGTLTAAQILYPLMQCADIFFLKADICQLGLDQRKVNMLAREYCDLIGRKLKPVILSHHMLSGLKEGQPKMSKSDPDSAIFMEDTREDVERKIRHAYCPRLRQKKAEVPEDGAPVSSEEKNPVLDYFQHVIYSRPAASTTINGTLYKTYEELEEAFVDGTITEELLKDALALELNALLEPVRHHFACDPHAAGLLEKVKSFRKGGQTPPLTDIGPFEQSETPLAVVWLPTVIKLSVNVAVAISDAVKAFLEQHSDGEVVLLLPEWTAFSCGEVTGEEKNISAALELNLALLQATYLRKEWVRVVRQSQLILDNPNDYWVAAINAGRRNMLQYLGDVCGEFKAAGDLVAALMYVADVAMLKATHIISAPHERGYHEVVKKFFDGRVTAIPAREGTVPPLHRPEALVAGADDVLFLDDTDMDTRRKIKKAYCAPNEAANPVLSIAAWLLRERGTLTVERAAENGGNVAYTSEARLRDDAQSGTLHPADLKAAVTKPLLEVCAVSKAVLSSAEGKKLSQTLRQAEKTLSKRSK

[8] = molecular target: T4, Tyrosyl-tRNA synthetase, putative (Trypanosoma cruzi (strain CL Brener)); assay: Trypanosoma cruzi tyrosyl tRNA synthetase (TcYRS) SOP; type: functional; settings: 30 µM
[9] = molecular target: Chromo domain-containing protein 1 (Saccharomyces cerevisiae (strain ATCC 204508 / S288c) (Baker's yeast)) (UniProt P32657); assay: ScCHD-1 Enzyme Inhibition Assay; type: functional; settings: 30 µM; further: in the data most compounds retested in dose-response had high values
Chromo domain-containing protein 1 (Saccharomyces cerevisiae (strain ATCC 204508 / S288c) (Baker's yeast)), sequence (P32657 whole entry, the tested form may be a part): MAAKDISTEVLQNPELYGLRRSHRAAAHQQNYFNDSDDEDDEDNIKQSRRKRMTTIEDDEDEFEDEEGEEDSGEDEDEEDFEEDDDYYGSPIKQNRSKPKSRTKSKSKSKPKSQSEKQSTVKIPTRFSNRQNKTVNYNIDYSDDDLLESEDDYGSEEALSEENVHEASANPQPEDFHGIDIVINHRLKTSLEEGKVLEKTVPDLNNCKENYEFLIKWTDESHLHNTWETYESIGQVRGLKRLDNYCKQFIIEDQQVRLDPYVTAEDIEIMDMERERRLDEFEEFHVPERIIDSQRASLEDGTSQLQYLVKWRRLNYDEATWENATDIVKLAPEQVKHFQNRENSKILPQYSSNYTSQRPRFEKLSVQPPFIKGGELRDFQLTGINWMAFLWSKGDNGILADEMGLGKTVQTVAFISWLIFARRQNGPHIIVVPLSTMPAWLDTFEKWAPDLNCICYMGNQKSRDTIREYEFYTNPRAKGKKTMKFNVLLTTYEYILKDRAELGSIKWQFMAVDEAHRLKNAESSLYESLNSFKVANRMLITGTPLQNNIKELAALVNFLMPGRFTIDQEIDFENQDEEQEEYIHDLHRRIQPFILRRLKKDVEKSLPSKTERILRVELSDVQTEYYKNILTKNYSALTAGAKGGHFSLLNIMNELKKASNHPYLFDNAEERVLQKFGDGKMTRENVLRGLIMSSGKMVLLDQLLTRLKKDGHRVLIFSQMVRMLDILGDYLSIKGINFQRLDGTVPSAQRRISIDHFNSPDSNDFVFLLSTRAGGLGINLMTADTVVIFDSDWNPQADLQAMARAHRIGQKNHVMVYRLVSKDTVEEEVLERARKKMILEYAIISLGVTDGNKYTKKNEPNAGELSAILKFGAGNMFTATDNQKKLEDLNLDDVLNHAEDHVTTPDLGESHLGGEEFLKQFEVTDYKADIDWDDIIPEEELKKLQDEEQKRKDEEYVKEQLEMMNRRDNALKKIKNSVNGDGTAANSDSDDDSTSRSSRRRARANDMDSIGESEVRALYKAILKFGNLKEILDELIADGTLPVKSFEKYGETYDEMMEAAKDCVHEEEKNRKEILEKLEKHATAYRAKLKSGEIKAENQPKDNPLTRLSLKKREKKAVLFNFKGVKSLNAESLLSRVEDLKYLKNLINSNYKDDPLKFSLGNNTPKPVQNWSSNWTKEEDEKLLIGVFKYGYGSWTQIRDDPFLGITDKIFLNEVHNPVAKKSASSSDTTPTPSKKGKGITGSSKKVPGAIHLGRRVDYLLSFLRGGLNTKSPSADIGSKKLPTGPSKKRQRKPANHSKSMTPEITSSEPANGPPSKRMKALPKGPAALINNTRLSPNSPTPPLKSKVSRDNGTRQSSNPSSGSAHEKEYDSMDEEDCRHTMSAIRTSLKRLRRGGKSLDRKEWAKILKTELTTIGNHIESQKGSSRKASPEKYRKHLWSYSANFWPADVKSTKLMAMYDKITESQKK

Sialic acid-binding Ig-like lectin 9 (Homo sapiens), sequence (Q9Y336 whole entry): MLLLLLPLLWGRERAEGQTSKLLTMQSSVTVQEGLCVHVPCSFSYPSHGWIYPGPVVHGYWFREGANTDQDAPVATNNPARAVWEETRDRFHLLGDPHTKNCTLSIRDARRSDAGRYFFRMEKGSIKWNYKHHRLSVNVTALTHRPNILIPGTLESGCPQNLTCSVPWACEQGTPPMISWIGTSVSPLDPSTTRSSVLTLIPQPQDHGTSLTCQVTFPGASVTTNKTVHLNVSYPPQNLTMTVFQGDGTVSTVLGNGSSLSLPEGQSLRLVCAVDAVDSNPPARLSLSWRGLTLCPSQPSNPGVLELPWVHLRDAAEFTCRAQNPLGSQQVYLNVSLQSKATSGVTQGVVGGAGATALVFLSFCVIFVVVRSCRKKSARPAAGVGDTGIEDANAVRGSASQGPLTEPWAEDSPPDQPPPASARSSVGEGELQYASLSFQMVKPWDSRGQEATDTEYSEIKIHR
Protein translocase subunit SecA (Escherichia coli (strain K12)), sequence (P10408 whole entry): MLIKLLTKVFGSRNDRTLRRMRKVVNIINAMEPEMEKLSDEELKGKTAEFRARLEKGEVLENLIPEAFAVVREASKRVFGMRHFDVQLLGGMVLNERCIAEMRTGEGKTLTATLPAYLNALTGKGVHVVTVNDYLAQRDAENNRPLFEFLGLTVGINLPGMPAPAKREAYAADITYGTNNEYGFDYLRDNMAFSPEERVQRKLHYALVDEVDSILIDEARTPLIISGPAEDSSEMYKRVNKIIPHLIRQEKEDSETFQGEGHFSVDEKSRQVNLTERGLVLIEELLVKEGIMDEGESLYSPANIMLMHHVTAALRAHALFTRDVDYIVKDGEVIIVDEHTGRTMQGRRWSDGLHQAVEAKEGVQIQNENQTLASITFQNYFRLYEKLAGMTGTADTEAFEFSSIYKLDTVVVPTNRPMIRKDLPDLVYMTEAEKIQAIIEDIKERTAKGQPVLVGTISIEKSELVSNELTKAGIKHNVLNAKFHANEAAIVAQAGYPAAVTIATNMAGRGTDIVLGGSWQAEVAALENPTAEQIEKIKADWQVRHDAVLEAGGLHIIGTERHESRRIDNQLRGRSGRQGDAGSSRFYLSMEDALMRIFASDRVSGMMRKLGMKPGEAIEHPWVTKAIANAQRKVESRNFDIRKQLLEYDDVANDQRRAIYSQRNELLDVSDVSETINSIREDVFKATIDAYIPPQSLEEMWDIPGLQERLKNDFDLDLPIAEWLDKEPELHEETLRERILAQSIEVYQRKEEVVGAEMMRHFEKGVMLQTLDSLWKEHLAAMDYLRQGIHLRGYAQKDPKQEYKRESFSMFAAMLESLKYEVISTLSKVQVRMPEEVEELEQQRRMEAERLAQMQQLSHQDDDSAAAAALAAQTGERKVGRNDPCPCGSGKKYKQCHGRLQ

| SMILES | Percent Effect [1] [%] | Percent Effect [2] [%] | Percent Effect [3] [%] | Percent Effect [4] [%] | Percent Effect (Trypanosoma cruzi) [%] | Percent Effect [5] [%] | Percent Effect [6] [%] | Percent Effect (Homo sapiens) [%] | Percent Effect [7] [%] | Percent Effect [8] [%] | Percent Effect [9] [%] |
| --- | --- | --- | --- | --- | --- | --- | --- | --- | --- | --- | --- |
| Cn1cc(CCNC(=O)CCc2ccc3c(c2)OCO3)cn1 | -0.341 | 16.2 | 0.891 | 13.4 | -9.75 | 3.88 | 13.3 | 8.13 | 1.98 | 13.4 | -6.68 |
| Cc1ccc(N2CCCc3sc(C(=O)NCc4cccnc4)nc32)nn1 | -3.86 | -8.22 | -0.787 | 3.77 | 7.54 | -7.19 | 5.39 | -8.08 | 1.04 | 6.17 | -2.84 |
| FC(F)(F)c1cc(N2CCc3ncnc(NC4CC4)c3CC2)ncn1 | -1.41 | 13.3 | 11.7 | -4.57 | -3.86 | -57.5 | 14.4 | 10.9 | 5.21 | -5 | -8.14 |
| CCN(Cc1ccc2c(c1)OCCO2)C(=O)NCc1cc[nH]n1 | -2.19 | 15.6 | 1.3 | 2.08 | -2.06 | 1.47 | 7.03 | -7.15 | 5.71 | 11.8 | -19.3 |
| COc1ccc(C(=O)N2CCC(Nc3cccnn3)CC2)c(OC)c1 | 1.87 | -3.8 | 3.46 | 2.44 | -4.41 | 5.38 | 0.858 | 0.418 | -1.04 | 2.53 | -16 |
| CN(Cc1ccccc1F)C(=O)CS(=O)(=O)Cc1ccc(Cl)c(Cl)c1 | 0.269 | 10.4 | 6.8 | 0.809 | 2.06 | -8.21 | 4.29 | 9.03 | -6.67 | -296 | -20.3 |
| CC(C)CN1CCN(Cc2nc3ccccc3[nH]2)[C@H]2CS(=O)(=O)C[C@H]21 | -0.363 | 10.8 | 1.86 | -1.7 | -6.35 | 2.73 | 5.41 | 0.0398 | 14 | 23.5 | -6.24 |
| CC(NC(=O)C1=NN(C)C(=O)CC1)c1ccc(F)cc1F (configuration not stated) | -1.15 | 16.4 | 16.9 | 10.9 | 4.11 | -4.09 | 20.4 | 14.5 | 5.38 | 15 | -6.12 |
| Cc1ccccc1CNc1nc(O)cc(C2CC(=O)N(C)C2)n1 (configuration not stated) | 3.9 | 6.76 | 3.36 | -2.99 | -44.5 | 4.87 | 13.1 | 8.17 | 2.15 | 9.09 | -10.8 |
| Cc1cccc(-c2[nH]ncc2CNCC2CCN(CC(C)O)CC2)c1 (configuration not stated) | -3.75 | 8.11 | -18.5 | 11.6 | 1.42 | 0.401 | 3.96 | 3.31 | 5.42 | 18.5 | -8.81 |
| CCc1cnc2c(c1Nc1ccncc1)c(=O)n(C)c(=O)n2C | 0.799 | 18.2 | 5.71 | -13.1 | 2.27 | 1.94 | 14.6 | 35.5 | 7.41 | 14.1 | -10.9 |
| COCc1nc2n(n1)CCCC2Nc1nc(C2CC2)ns1 (configuration not stated) | -2.6 | 5.33 | -1.82 | 23.5 | 2.82 | 16.1 | 13.6 | -2.26 | 4.92 | 13.6 | -5.92 |
| Cn1ncc2c(NCCC34CCCN3CCC4)nc(C3CCCC3)nc21 | -5.81 | 5.48 | 0.214 | 3.33 | 0.979 | 4.09 | 5.68 | -18.5 | 6.45 | 12.5 | -5.71 |
| COc1cccc(CCC2CCCN(C(=O)c3n[nH]c4c3CCC4)C2)c1 (configuration not stated) | -4.51 | -18.9 | 3.21 | 4.19 | -1.35 | -8.1 | 5.69 | 46.1 | 11.1 | 2.44 | -1.85 |
| Cc1cc(O)c(OCC(=O)/N=c2\[nH]cc(C)s2)cn1 | -5.77 | 18.4 | 3.17 | 0.981 | 3.6 | -5.92 | 5.85 | -4.26 | 5.32 | 10.4 | -2.08 |
| O=C(C1CCC1)N1CCC2(COCc3cnc(N4CCOCC4)nc32)C1 (configuration not stated) | 2.09 | 13.3 | -2.58 | -6.19 | 0.772 | -59.7 | 9.23 | -2.75 | 2.08 | 12.5 | -9.27 |
| CN(C)C(=O)N1C[C@H]2CN(Cc3cccc(F)c3)C(=O)[C@H]2C1 | -4.01 | 10.8 | 7.46 | -7.24 | -4.2 | 0.955 | 20.9 | 4.49 | 0 | -7.69 | -1.2 |
| Cc1nc2cc(O)nn2c(C)c1CCC(=O)N(C)Cc1cscn1 | -7.5 | 18.4 | -470 | -2.99 | 8.08 | -4.73 | 6.42 | 15.6 | -6.38 | 5.2 | -11.6 |
| Cc1ccc(N2CCCN(C(=O)c3cc(Cl)c[nH]3)CC2)nn1 | -3.96 | -5.48 | 4.73 | 4.6 | -3.17 | 3.59 | 9.33 | 2.32 | 12.5 | 23.5 | -1.25 |
| Cc1nc(C)n(C2CCCN(C(=O)c3cc(C(N)=O)cs3)C2)n1 (configuration not stated) | -7.57 | 13.9 | 0.492 | -4 | 0.718 | 1.07 | 8.92 | -7.04 | 2.08 | 12.7 | -31.4 |
| O=C(CCN1CCCC1c1cccs1)N1CCc2sccc2C1 (configuration not stated) | 0.699 | -29.7 | -9.71 | 3.83 | -1.6 | -18 | 3.96 | 5.67 | 3.45 | -11.1 | 2.06 |
| CC(C)c1nc(N2CC(N3CCCCC3C)C2)c2cnn(C)c2n1 (configuration not stated) | -7.05 | -2.74 | -1.43 | -2.38 | -7.14 | -2 | 4.54 | 4.43 | -3.12 | 8.64 | -2.78 |
